According to PubChem BioAssay (Tox21):
Values joined by “and” are separate entries in the source; they are usually repeats but may differ in a detail not shown here. Identical values can stand only once. Inconclusive results are not listed. Where a call stands in place of a potency, no number is given. A structure can be active in one record and inactive in another. Active and inactive are the calls of the source. Unless noted, the call rests on the fitted dose curve; in most records, active means well fitted curve in the direction sought with a large enough effect in the repeat runs; inconclusive means weak or mixed curves; inactive means no such curve, though single readings can be large; an effect the other way counts as inactive or inconclusive.

Tests used:
[1] = qHTS assay to identify small molecule antagonists of the vitamin D receptor (VDR) signaling pathway - cell viability counter screen (AID 743225); further: nearly all actives have a fitted effect of over 50% in size; further: potency means the concentration at half of the fitted maximal effect
How it was run: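 Same-well multiplex: following 16 h treatment of HEK 293T cells carrying a UAS-driven beta-lactamase reporter with compound and agonist (3 nM final), and a 2 h FRET substrate step, CellTiter-Glo was added and luminescence read after 30 min.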

[2] = qHTS assay to identify small molecule agonists of the NFkB signaling pathway - cell viability counter screen (AID 1159515; calls by dose curve; further: nearly all actives have a fitted effect of over 55% in size; further: potency means the concentration at half of the fitted maximal effect)
How it was run: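 5 hr compound treatment of NFkB-bla ME-180 cells (2,000/well, seeded overnight beforehand), followed by reporter substrate for 1.5 hr. CellTiter-Glo added afterward; luminescence after 30 min RT.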

[3] = qHTS assay to identify small molecule antagonists of the retinoid-related orphan receptor gamma (ROR-gamma) signaling pathway - cell viability counter screen (AID 1159520); further: nearly all actives have a fitted effect of over 50% in size; further: potency means the concentration at half of the fitted maximal effect
How it was run: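 Tet-on ROR gamma CHO cells were given compounds for 2 hr, then doxycycline hyclate at 1 uM final, and incubated 16 hr at 37 C. Viability was measured as ATP content by CellTiter-Glo luminescence.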

[4] = molecular target: Nuclear receptor ROR-gamma (Homo sapiens) (UniProt P51449); assay: qHTS assay to identify small molecule antagonists of the retinoid-related orphan receptor gamma (ROR-gamma) signaling pathway (AID 1159521; further: nearly all actives have a fitted effect of over 50% in size; further: potency means the concentration at half of the fitted maximal effect)
How it was run: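 Inducible-expression reporter assay: doxycycline (1 uM final) switched on RORγ in CHO cells bearing a ROR response element-luciferase construct, with test compounds present from 2 h beforehand. Decreased luminescence after 16 h defined antagonist activity.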

[5] = qHTS assay to identify small molecule agonists of the AP-1 signaling pathway - cell viability counter screen (AID 1159525; calls by dose curve; further: nearly all actives have a fitted effect of over 55% in size; further: potency means the concentration at half of the fitted maximal effect)
How it was run: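 AP-1-bla ME-180 cells in Opti-MEM with 0.5% dialyzed FBS, compound exposure 5 h at 37 C in 15-point titration. Viability read in the same wells as ATP content by CellTiter-Glo luminescence, normalised to tetra-n-octylammonium bromide and DMSO controls.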

[6] = qHTS assay to identify small molecule agonists of the AP-1 signaling pathway (AID 1159526; calls by dose curve; further: potency means the concentration at half of the fitted maximal effect)
[7] = qHTS assay to identify small molecule agonists of the RXR signaling pathway - cell viability counter screen (AID 1159529); further: nearly all actives have a fitted effect of over 50% in size; further: potency means the concentration at half of the fitted maximal effect
How it was run: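 Counter screen: CellTiter-Glo luminescence. Cells: RXR-alpha-UAS-bla HEK 293T. Medium: 2% charcoal-stripped FBS. Treatment: 16 h, 37 C. Reagent incubation: 30 min, RT.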

[8] = qHTS assay to identify small molecule antagonists of the retinoid acid receptor (RAR) signaling pathway - cell viability counter screen (AID 1159551); further: nearly all actives have a fitted effect of over 35% in size; further: potency means the concentration at half of the fitted maximal effect
How it was run: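 Seed C3RL4 cells; next day add compound, then retinol to 1 uM final; incubate 6 h at 37 C; add CellTiter-Glo; read luminescence after 30 min at RT.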

[9] = qHTS assay to identify small molecule antagonists of the retinoic acid receptor (RAR) signaling pathway (AID 1159552; further: nearly all actives have a fitted effect of over 50% in size; further: potency means the concentration at half of the fitted maximal effect)
How it was run: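 Antagonism of retinol-induced RARE reporter activity was measured in C3RL4 cells. Exposure to compounds and 1 uM final retinol lasted 6 hr at 37 C, with luminescence as endpoint.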

[10] = qHTS assay to identify small molecule agonists of the retinoic acid receptor (RAR) signaling pathway (AID 1159553); conditions: C3RL4 RARE luciferase reporter, agonist, 6 h; activation: at 73.3 µM (top of the series) unless noted
How it was run: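 Activation of retinol signaling was monitored via a RARE luciferase reporter in C3RL4 cells. After 6 hr compound treatment at 37 C, detection reagent was added for 30 min at room temperature before luminescence reading.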

[11] = qHTS assay to identify small molecule agonists of the endoplasmic reticulum stress response signaling pathway - cell viability counter screen (AID 1159517; calls by dose curve; further: nearly all actives have a fitted effect of over 50% in size; further: potency means the concentration at half of the fitted maximal effect)
How it was run: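 Counter-screen wells were identical to the reporter wells. Cells were plated at 1,500 per well and dosed for 5 hr, then read for luminescence 30 min after CellTiter-Glo addition.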

[12] = qHTS assay to identify small molecule antagonists of the estrogen related receptor (ERR) signaling pathway from Tox21 library - cell viability counter screen (AID 1224834); further: nearly all actives have a fitted effect of over 30% in size; further: potency means the concentration at half of the fitted maximal effect
How it was run: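 CellTiter-Fluor fluorescence measured; ERR cells; 17.5 h compound incubation at 37 C; 30 min reagent step.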

[13] = qHTS assay to identify small molecule antagonists of the estrogen related receptor (ERR) signaling pathway - cell viability counter screen (AID 1224818);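 further: viability measured after 17.5 h of compound exposure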
How it was run: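 In the same ERR cell assay, compound-treated wells (17.5 h, 37 C) were multiplexed with a fluorogenic viability reagent, CellTiter-Fluor, read after 30 min to flag cytotoxic substances.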

[14] = qHTS assay to identify small molecule antagonists of the estrogen related receptor (ERR) signaling pathway (AID 1224819)
How it was run: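 qHTS in ERR cells, 2,000/well, 1536 format. Cpd (DMSO) added after 6 h settle, 18 h 37 C. One-Glo luminescence, 30 min RT.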

[15] = qHTS assay to identify small molecule agonists of the estrogen related receptor (ERR) signaling pathway (AID 1224820)
How it was run: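 Quantitative HTS of the LOPAC library used NTP ERR reporter cells treated 18 h at 37 C. Signal is luminescence after One-Glo addition and a 30 min room-temperature incubation.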

[16] = system: estrogen-related receptor alpha (ERRalpha) with PGC-1alpha coactivator, human; assay: qHTS assay to identify small molecule antagonists of the estrogen related receptor signaling pathway with the pleiotropic PPARgamma coactivator (PGC) (AID 1224821; calls by dose curve)
How it was run: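 Quantitative HTS for antagonism: PGC/ERR cells received compounds after 6 h attachment and were incubated 18 h at 37 C, with luminescence (One-Glo) as the endpoint.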

[17] = qHTS assay to identify small molecule antagonists of the estrogen related receptor signaling pathway with the pleiotropic PPARgamma coactivator (PGC) cell viability counter screen (AID 1224822)
How it was run: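 Compounds in DMSO, with positive and negative controls, were applied to PGC/ERR cells (2,000/well) and left 17.5 h at 37 C before CellTiter-Fluor detection.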

[18] = qHTS assay to identify small molecule agonists of the estrogen related receptor signaling pathway with the pleiotropic PPARgamma coactivator (PGC) (AID 1224823)
How it was run: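 Cell-based luciferase assay in the NTP-supplied PGC/ERR line, 2,000 cells/well; 18 h compound exposure at 37 C, luminescence after One-Glo.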

[19] = molecular target: Retinoic acid receptor RXR-alpha (Homo sapiens) (UniProt P19793); assay: qHTS assay to identify small molecule agonists of the RXR signaling pathway (AID 1159527; calls by dose curve; further: nearly all actives have a fitted effect of over 35% in size; further: potency means the concentration at half of the fitted maximal effect)
How it was run: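 Compounds in DMSO were added to RXR-alpha-UAS-bla HEK 293T cells kept in 2% charcoal-stripped serum, and incubated 16 hr at 37 C with 5% CO2. Reporter signal came from a 2 hr B/G FRET substrate step.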

[20] = qHTS assay to identify small molecule agonists of the endoplasmic reticulum stress response signaling pathway (AID 1159516; active means well fitted activation curve with a large enough effect in the signal ratio in the repeat runs, not every such curve was filed as active; the % refers to the signal ratio)
How it was run: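 Reporter HeLa cells (ESRE-beta-lactamase) underwent 5 hr compound incubation at 37 C and 5% CO2 in quantitative HTS format. Detection followed 2 hr of FRET substrate loading at room temperature.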

Sequence of Retinoic acid receptor RXR-alpha (Homo sapiens) (P19793 whole entry, looked up): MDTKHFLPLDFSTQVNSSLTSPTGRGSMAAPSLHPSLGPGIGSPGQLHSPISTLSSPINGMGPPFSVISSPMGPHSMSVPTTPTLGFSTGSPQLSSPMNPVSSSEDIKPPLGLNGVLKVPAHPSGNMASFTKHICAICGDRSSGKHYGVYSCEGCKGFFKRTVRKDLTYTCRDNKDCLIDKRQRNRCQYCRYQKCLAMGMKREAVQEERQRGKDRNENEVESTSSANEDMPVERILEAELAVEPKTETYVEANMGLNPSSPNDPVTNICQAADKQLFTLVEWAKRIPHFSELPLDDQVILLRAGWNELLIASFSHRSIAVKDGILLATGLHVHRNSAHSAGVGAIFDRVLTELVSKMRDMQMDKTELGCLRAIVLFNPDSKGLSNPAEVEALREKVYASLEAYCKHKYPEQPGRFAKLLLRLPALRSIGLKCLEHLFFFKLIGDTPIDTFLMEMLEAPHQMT

| Structure (SMILES) | Potency [1] | Potency [2] | Potency [3] | Potency [4] | Potency [5] | Potency [6] | Potency [7] | Potency [8] | Potency [9] | Potency [10] | Potency [11] | Potency [12] | outcome [13] | Potency [14] | outcome [15] | Potency [16] | Potency [17] | outcome [18] | Potency [19] | Potency [20] |
| --- | --- | --- | --- | --- | --- | --- | --- | --- | --- | --- | --- | --- | --- | --- | --- | --- | --- | --- | --- | --- |
| CC(C(=O)O)c1ccc2c(c1)[nH]c1ccc(Cl)cc12 (stereo not drawn) | inactive | inactive | inactive | inactive | inactive | inactive | inactive | inactive | inactive | inactive | – | – | – | – | – | – | – | – | – | – |
| CC(C)=CCNc1ncnc2c1ncn2[C@@H]1O[C@H](CO)[C@@H](O)[C@H]1O | – | 8.49 µM (active) | 10.6 µM (active) | 13.3 µM (active) | 6.01 µM (active) | inactive | – | 13.3 µM (active) | – | – | 13.4 µM (active) | – | – | – | – | – | – | – | – | – |
| CCC(C)n1ncn(-c2ccc(N3CCN(c4ccc(OC[C@H]5CO[C@](Cn6cncn6)(c6ccc(Cl)cc6Cl)O5)cc4)CC3)cc2)c1=O (stereo partly drawn) | inactive | inactive | inactive | 1.19 µM (active) | inactive | inactive | – | inactive | – | inactive | inactive | 3.76 µM (active) | – | – | – | – | – | – | – | – |
| O=C(O)Cc1ccc2c(c1)C(=O)c1ccccc1CO2 | inactive | inactive | inactive | inactive | inactive | inactive | inactive | inactive | inactive | – | – | – | – | – | – | – | – | – | – | – |
| Cc1cc(C)c(/C=C2\C(=O)Nc3ccccc32)[nH]1 | inactive | inactive | inactive | inactive | inactive | inactive | inactive | inactive | – | inactive | – | inactive | inactive | inactive | inactive | inactive | inactive | inactive | – | – |
| COc1ccc2c(c1)c(CC(=O)OC/C=C(\C)CC/C=C(\C)CCC=C(C)C)c(C)n2C(=O)c1ccc(Cl)cc1 | inactive | inactive | inactive | inactive | inactive | inactive | inactive | inactive | – | inactive | inactive | inactive | – | – | – | – | – | – | – | – |
| CN(C)c1ccc(C(=C2C=CC(=[N+](C)C)C=C2)c2ccc(N(C)C)cc2)cc1 | 9.72 µM (active) and 21.9 µM (active) and 19 µM (active) | 24.4 µM (active) | 6.08 µM (active) and 13.7 µM (active) and 5.31 µM (active) | 1.36 µM (active) and 1.54 µM (active) and 2.66 µM (active) | – | – | 13.7 µM (active) and 19.5 µM (active) and 19 µM (active) | 17.1 µM (active) and 27.3 µM (active) and 23.7 µM (active) | 7.66 µM (active) and 2.17 µM (active) and 3.76 µM (active) | – | 12.3 µM (active) and 9.52 µM (active) | 9.64 µM (active) and 12.2 µM (active) and 13.3 µM (active) | – | – | – | – | – | – | – | – |
| O=S(=O)(O)c1ccccc1/C=C/c1ccc(-c2ccc(/C=C/c3ccccc3S(=O)(=O)O)cc2)cc1 | inactive | inactive | inactive | inactive | inactive | 31.3 µM (active) | inactive | inactive | inactive | inactive | – | inactive | – | – | – | – | – | – | 35.2 µM (active) | – |
| Cc1cccc(C(=O)O)c1O | inactive | inactive | inactive | inactive | inactive | inactive | inactive | inactive | – | inactive | – | inactive | – | – | – | – | – | – | inactive | – |
| CCCCCCCCCCCC(=O)OCC(C)OC(=O)CCCCC(=O)O (stereo not drawn) | inactive | inactive | inactive | inactive | inactive | inactive | inactive | inactive | – | inactive | – | inactive | – | – | – | – | – | – | inactive | – |
| C=Cc1ccccc1C=C | inactive | inactive | inactive | inactive | inactive | inactive | inactive | inactive | inactive | inactive | inactive | – | – | – | – | – | – | – | – | – |
| CCC(C)(CCC(C)C)C(=O)[O][Sn]([CH3])([CH3])[O]C(=O)C(C)(CC)CCC(C)C (stereo not drawn) | inactive | inactive | inactive | 27.3 µM (active) | inactive | inactive | inactive | inactive | – | – | inactive | inactive | – | – | – | – | – | – | – | – |
| O=C(c1ccc(O)c(O)c1)c1ccc(O)cc1O | inactive | inactive | inactive | 21.6 µM (active) | inactive | inactive | inactive | inactive | inactive | – | inactive | – | – | – | – | – | – | – | – | – |
| CCCCCCCCCCCCCC[N+](C)(C)C | 26.6 µM (active) and 6.16 µM (active) and 23.9 µM (active) | 54.9 µM (active) | 61.1 µM (active) | 11.8 µM (active) and 24.3 µM (active) and 11.9 µM (active) | 42.2 µM (active) and 48.9 µM (active) and inactive | – | 10.6 µM (active) and 15.5 µM (active) and 21.3 µM (active) | 61.1 µM (active) and inactive | – | inactive | – | 29.6 µM (active) and 15.3 µM (active) | – | – | – | – | – | – | – | – |
| Cc1cc(=O)oc2cc(O)cc(O)c12 | inactive | inactive | inactive | inactive | inactive | inactive | inactive | – | – | inactive | inactive | – | – | – | – | – | – | – | – | – |
| CCCCCCCCCCCCCCCC[N+](C)(C)CC | 13.8 µM (active) and 23.9 µM (active) | 21.3 µM (active) | 61.3 µM (active) and 23.7 µM (active) | 17.3 µM (active) and 2.98 µM (active) | – | – | 8.74 µM (active) and 10.7 µM (active) | 61.3 µM (active) | – | – | – | 30.7 µM (active) and 23.7 µM (active) | – | – | – | – | – | – | – | – |
| COc1cc(C)ccc1O | inactive | inactive | inactive | inactive | inactive | inactive | inactive | inactive | – | inactive | – | – | – | – | – | – | – | – | inactive | – |
| CCCC[P+](C)(CCCC)CCCC | inactive | – | inactive | inactive | inactive | inactive | inactive | inactive | inactive | inactive | – | – | – | – | – | – | – | – | inactive | inactive |
